PubChem BioAssay (EPA / NIEHS)
Inconclusive results are not listed. Activity calls are given as the source filed them. The calls were made as follows: active = hit-call score of the fitted dose curve at least 0.9, where 1 is the maximum; inconclusive = response in the unintended direction; inactive = score below 0.9.

Key:
[1] = biological target: Estrogen receptor (Homo sapiens) (UniProt P03372); assay: OT_ER_ERaERa_1440: Odyssey Thera (OT) 24-hour HEK293T Protein-Complementation Assay for Estrogen Receptor-alpha/-alpha Homodimer (AID 2283349);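 also: hits raise fluorescence above DMSO for agonists and antagonists alike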
Procedure, shortened: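 HEK293T cells stably expressing the human ER alpha ligand-binding domain (aa 310-547) as a homodimer PCA were dosed for 24 hours. Fluorescence intensity was read by laser scanning cytometry, and gain of signal was fitted relative to DMSO vehicle.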

[2] = biological target: Estrogen receptor (Homo sapiens) (UniProt P03372); assay: OT_ER_ERaERa_0480: Odyssey Thera (OT) 8-hour HEK293T Protein-Complementation Assay for Estrogen Receptor-alpha/-alpha Homodimer (AID 2283351);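 also: rise in fluorescence from reassembled reporter fragments on ERα LBD homodimer in nucleus or whole cell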
Procedure, shortened: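 HEK293T, stable ERα LBD (aa 310-547) PCA homodimer; 8 h compound exposure; fluorescence intensity, laser scanning cytometer; positive fitting direction, DMSO baseline.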

[3] = biological target: T1, Estrogen receptor (Homo sapiens) + Estrogen receptor beta (Homo sapiens) (UniProt P03372+Q92731); assay: OT_ER_ERaERb_0480: Odyssey Thera (OT) 8-hour HEK293T Protein-Complementation Assay for Estrogen Receptor-alpha/-beta Heterodimer (AID 2283352)
Procedure, shortened: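 Human HEK293T cells were treated for 8 hours and receptor heterodimerisation was detected through reconstitution of a fluorescent reporter split between ER-alpha and ER-beta ligand-binding domains. Activity was analysed as gain of signal against DMSO.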

[4] = biological target: Androgen Receptor/SRC-1 Co-activator, AR (gene 367) (UniProt P10275); assay: OT_AR_ARSRC1_0960: Odyssey Thera (OT) 16-hour HEK293T Protein-Complementation Assay for Androgen Receptor/SRC-1 Co-activator (AID 2283353);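 also: actives raise the signal above DMSO so potency reflects increased AR and SRC-1 complex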
Procedure, shortened: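 Split-Venus PCA, AR/SRC-1 fusions, stable HEK293T; 16 h compound exposure; imaged at 488 and 635 nm; N/C ratio (488 nm channel), min 400 cells/image; positive-direction fit, DMSO baseline.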

[5] = biological target: Androgen Receptor/SRC-1 Co-activator, AR (gene 367) (UniProt P10275); assay: OT_AR_ARSRC1_0480: Odyssey Thera (OT) 8-hour HEK293T Protein-Complementation Assay for Androgen Receptor/SRC-1 Co-activator (AID 2283354);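 also: hits raise the complementation signal above DMSO so AC50 marks enhancers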
Procedure, shortened: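 HEK293T cells stably expressing AR and SRC-1 fused to Venus YFP fragments, imaged 8 h after dosing. Complementation fluorescence scored as nuclear/cytoplasmic ratio at 488 nm in at least 400 cells per image; gain fitted versus DMSO.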

[6] = biological target: T1, Estrogen receptor (Homo sapiens) + Estrogen receptor beta (Homo sapiens); assay: OT_ER_ERaERb_1440: Odyssey Thera (OT) 24-hour HEK293T Protein-Complementation Assay for Estrogen Receptor-alpha/-beta Homodimer (AID 2283356);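 also: heteromer of ER alpha and ER beta binding domains; hits raise reporter fluorescence and both agonists and antagonists give an increase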
Procedure, shortened: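 24 h exposure; HEK293T PCA cells with ERα/ERβ LBD fragments; signal rise in nuclear or whole-cell fluorescence over vehicle.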

[7] = biological target: Estrogen receptor beta (Homo sapiens) (UniProt Q92731); assay: OT_ER_ERbERb_0480: Odyssey Thera (OT) 8-hour HEK293T Protein-Complementation Assay for Estrogen Receptor-beta/-beta Homodimer (AID 2283357);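 also: active means signal gain over DMSO baseline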
Procedure, shortened: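 Fluorescence intensity, nuclear for agonists and nuclear plus cytoplasmic for antagonists, was quantified by laser scanning cytometry versus vehicle after 8 h treatment. The cells were HEK293T stably carrying ER beta LBD fragment-complementation partners.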

[8] = biological target: Retinoic acid receptor alpha (Homo sapiens) (UniProt P10276); assay: NVS_NR_hRAR_Antagonist: NovaScreen (NVS) Nuclear Receptor Binding Assay for human Retinoic Acid Alpha Receptor Antagonism (RAR) (AID 2283358)
Procedure, shortened: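 Cell-free TR-FRET binding assay with extracted human RARalpha in antagonist mode, read 2 h after dosing. Loss of signal was fitted relative to DMSO; the primary screen used 25 uM in duplicate, with concentration series on follow-up.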

[9] = biological target: rat Mineralocorticoid Receptor (MR), Nr3c2 (gene 25672) (UniProt P22199); assay: NVS_NR_rMR: NovaScreen (NVS) Nuclear Receptor Binding Assay for rat Mineralocorticoid Receptor (MR) (AID 2283355)
Procedure, shortened: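 Cell-free radioligand binding to mineralocorticoid receptor from adrenalectomized rat brain supernatant, scintillation counting after 24 h. Primary screen in duplicate at 25 uM; actives retested in concentration series. Loss of specific binding versus DMSO.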

Measured: AC50

rat Mineralocorticoid Receptor (MR), Nr3c2 (gene 25672), sequence (P22199 whole entry, looked up): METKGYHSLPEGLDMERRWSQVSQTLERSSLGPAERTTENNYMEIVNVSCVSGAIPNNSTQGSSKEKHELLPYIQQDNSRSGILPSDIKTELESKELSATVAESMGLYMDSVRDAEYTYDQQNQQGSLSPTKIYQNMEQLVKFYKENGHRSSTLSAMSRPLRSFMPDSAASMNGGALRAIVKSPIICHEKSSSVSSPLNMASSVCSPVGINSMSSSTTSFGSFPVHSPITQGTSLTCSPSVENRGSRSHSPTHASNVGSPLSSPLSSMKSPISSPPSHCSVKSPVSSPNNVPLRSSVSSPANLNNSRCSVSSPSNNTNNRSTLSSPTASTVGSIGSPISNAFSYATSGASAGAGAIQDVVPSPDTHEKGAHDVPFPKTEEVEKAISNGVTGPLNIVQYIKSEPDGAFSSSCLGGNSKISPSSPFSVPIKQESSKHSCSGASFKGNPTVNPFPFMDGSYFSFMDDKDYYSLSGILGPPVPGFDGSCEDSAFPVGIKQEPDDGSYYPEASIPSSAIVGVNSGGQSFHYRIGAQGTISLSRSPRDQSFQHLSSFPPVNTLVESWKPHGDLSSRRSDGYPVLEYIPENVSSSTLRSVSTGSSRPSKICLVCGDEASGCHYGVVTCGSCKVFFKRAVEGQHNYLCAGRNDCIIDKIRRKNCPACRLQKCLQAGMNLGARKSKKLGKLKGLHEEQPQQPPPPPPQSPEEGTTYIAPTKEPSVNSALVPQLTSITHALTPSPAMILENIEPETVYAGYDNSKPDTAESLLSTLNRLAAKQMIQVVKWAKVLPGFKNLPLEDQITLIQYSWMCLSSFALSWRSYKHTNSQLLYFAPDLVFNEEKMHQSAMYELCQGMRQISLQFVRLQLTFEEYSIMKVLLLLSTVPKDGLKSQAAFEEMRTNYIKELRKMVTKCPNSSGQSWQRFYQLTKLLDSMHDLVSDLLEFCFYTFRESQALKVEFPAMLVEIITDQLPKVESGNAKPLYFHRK
T1 sequence (P03372 whole entry, looked up, the tested form may be a part): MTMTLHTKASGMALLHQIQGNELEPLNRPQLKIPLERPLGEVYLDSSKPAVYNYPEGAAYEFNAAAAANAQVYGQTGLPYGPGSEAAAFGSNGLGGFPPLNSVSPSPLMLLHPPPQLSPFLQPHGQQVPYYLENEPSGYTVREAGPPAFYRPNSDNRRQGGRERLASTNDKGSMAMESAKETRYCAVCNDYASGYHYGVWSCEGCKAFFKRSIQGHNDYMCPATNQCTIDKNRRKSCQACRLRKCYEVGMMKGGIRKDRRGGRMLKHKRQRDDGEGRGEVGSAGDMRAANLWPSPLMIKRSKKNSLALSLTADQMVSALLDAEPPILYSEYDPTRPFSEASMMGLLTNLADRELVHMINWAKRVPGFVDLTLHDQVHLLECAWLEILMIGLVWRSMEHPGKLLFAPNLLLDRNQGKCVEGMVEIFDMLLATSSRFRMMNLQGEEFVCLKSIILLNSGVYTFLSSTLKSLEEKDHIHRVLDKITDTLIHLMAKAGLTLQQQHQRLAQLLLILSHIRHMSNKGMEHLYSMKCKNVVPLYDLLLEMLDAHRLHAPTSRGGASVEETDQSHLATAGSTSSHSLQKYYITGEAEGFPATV
T1 sequence (Q92731 whole entry, looked up, the tested form may be a part): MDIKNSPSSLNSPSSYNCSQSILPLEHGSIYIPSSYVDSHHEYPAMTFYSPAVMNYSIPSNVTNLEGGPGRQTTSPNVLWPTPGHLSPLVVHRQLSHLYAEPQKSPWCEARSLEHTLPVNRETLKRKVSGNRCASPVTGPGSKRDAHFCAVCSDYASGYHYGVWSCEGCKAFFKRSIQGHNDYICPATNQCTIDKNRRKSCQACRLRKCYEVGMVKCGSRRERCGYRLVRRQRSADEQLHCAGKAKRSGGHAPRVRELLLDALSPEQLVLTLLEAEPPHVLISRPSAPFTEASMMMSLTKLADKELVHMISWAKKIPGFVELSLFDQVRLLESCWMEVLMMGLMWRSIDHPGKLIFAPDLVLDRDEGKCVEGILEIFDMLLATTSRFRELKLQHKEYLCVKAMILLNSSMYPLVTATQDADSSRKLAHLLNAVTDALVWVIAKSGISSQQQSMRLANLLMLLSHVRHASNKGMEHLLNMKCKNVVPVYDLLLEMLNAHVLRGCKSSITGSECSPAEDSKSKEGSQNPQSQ
Estrogen receptor (Homo sapiens), sequence (P03372 whole entry, looked up, the tested form may be a part): as the sequence (P03372 whole entry, looked up, the tested form may be a part) above
Androgen Receptor/SRC-1 Co-activator, AR (gene 367), sequence (P10275 whole entry, looked up, the tested form may be a part): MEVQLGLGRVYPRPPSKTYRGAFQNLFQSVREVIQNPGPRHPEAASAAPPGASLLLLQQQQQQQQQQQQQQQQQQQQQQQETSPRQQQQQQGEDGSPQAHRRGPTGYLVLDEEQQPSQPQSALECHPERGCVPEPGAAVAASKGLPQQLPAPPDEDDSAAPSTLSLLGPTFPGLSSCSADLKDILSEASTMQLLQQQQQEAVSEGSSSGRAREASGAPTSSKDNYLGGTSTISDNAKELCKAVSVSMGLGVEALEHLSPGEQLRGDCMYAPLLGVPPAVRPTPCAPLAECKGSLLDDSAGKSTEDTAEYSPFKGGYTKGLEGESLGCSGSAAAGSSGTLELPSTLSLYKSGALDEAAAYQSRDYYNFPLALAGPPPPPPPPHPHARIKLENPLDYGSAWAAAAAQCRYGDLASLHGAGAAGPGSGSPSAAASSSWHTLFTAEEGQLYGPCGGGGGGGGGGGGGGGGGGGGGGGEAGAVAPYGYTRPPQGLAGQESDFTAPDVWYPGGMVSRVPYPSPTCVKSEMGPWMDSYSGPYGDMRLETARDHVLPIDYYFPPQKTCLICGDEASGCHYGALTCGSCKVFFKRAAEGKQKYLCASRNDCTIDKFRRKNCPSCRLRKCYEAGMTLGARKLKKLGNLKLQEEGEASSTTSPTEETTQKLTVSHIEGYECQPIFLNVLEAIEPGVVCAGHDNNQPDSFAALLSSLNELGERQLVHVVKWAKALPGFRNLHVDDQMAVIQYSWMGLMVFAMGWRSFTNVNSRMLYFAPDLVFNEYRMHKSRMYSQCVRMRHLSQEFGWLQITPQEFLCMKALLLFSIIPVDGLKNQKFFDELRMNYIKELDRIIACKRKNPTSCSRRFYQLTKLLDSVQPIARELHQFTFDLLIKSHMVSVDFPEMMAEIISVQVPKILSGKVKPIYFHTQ
Retinoic acid receptor alpha (Homo sapiens), sequence (P10276 whole entry, looked up): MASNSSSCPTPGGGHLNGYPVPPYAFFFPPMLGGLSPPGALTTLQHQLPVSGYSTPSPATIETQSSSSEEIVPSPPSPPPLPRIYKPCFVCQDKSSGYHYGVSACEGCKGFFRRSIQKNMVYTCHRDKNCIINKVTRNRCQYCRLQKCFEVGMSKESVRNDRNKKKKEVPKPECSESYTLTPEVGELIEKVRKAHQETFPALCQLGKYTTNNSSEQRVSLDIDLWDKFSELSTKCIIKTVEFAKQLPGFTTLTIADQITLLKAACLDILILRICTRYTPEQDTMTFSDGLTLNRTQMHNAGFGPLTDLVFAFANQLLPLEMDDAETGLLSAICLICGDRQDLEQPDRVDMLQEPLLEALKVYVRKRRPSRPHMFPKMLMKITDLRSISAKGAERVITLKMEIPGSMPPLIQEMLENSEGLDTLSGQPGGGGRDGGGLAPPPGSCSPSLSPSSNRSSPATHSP
Estrogen receptor beta (Homo sapiens), sequence (Q92731 whole entry, looked up, the tested form may be a part): as the sequence (Q92731 whole entry, looked up, the tested form may be a part) above

COC(=O)N(C(=O)N1CO[C@@]2(C(=O)OC)Cc3cc(Cl)ccc3C2=N1)c1ccc(OC(F)(F)F)cc1
inactive: [1] | [2] | [3] | [4] | [5] | [6] | [7]

CCOc1nc(F)cc2nc(S(=O)(=O)Nc3c(Cl)cccc3Cl)nn12
inactive: [1] | [2] | [3] | [6] | [7]

N#CN=C1SCCN1Cc1ccc(Cl)nc1
inactive: [1] | [2]

Cc1ccc(N=CN(C)C=Nc2ccc(C)cc2C)c(C)c1
inactive: [1] | [2] | [6] | [7] | [8]

O=C1C2CC=CCC2C(=O)N1SC(Cl)(Cl)Cl (stereo not given)
inactive: [1] | [2] | [3] | [6] | [8]

N#Cc1c(Cl)cccc1Cl
inactive: [1] | [2] | [3] | [6] | [7]

CNC(=O)Oc1cccc2ccccc12
inactive: [1] | [2] | [8]

Nc1cnn(-c2ccccc2)c(=O)c1Cl
inactive: [1] | [2] | [3] | [6] | [7]

COc1ccc(-c2ccccc2)cc1NNC(=O)OC(C)C
inactive: [1] | [3] | [4] | [5] | [9] | [6] | [7]

CCN(CC)c1nc(C)cc(OP(=S)(OC)OC)n1
inactive: [1] | [2] | [8]
active: [3] 19.9 µM | [6] 34.9 µM | [7] 30.7 µM

COP(=O)(OC)O/C(C)=C/C(=O)N(C)C
inactive: [1] | [2] | [3] | [6] | [7]

CCCCC(C#N)(Cn1cncn1)c1ccc(Cl)cc1 (stereo not given)
inactive: [1] | [2] | [8]

Nc1c(Cl)c(Cl)nc(C(=O)O)c1Cl
inactive: [1] | [2] | [3] | [6] | [7]

COC(=O)NS(=O)(=O)c1ccc(N)cc1
inactive: [1] | [3] | [9] | [6] | [7]

CCCCOCN(C(=O)CCl)c1c(CC)cccc1CC
inactive: [1] | [2] | [6] | [7]
active: [4] 21.8 µM | [5] 50 µM

O=c1n(Cl)c(=O)n(Cl)c(=O)n1Cl
inactive: [1] | [2] | [6] | [7] | [8]

CC1(C)C(C=C(Cl)Cl)C1C(=O)OC(C#N)c1cccc(Oc2ccccc2)c1 (stereo not given)
inactive: [1] | [2] | [3] | [6] | [7] | [8]

Clc1nc(Cl)nc(Nc2ccccc2Cl)n1
inactive: [1] | [2] | [3] | [6] | [7]

CCCC(=NOCC)C1=C(O)CC(CC(C)SCC)CC1=O (stereo not given)
inactive: [1] | [3] | [9] | [6] | [7] | [8]

CC(C)N1C(=O)c2ccccc2NS1(=O)=O
inactive: [1] | [2] | [9]

COCC(=O)N(c1c(C)cccc1C)C(C)C(=O)OC (stereo not given)
inactive: [1] | [3] | [6] | [7]

CS(=O)(=O)c1cc(C(F)(F)F)ccc1C(=O)c1cnoc1C1CC1
inactive: [1] | [2] | [3] | [6] | [7] | [8]

CN=C=S
inactive: [1] | [2] | [8]

COc1cc(OC)nc(NC(=O)NS(=O)(=O)c2ncccc2OCC(F)(F)F)n1
inactive: [1] | [2] | [3] | [6] | [7]

CC(C)(C)C(=O)C(Oc1ccc(Cl)cc1)n1cncn1 (stereo not given)
inactive: [1] | [2] | [3] | [7]
active: [6] 58.6 µM

CC(C)Oc1cccc(NC(=O)c2ccccc2C(F)(F)F)c1
inactive: [1] | [3] | [6] | [8]

Cn1c(-c2ccccc2)cc(-c2ccccc2)[n+]1C
inactive: [1] | [2] | [3] | [7]

C=C(C)CN(CC)c1c([N+](=O)[O-])cc(C(F)(F)F)cc1[N+](=O)[O-]
inactive: [1] | [2] | [7]
active: [3] 50 µM | [6] 79.2 µM

CCNP(=S)(OC)O/C(C)=C/C(=O)OC(C)C (stereo not given)
inactive: [1] | [2] | [6] | [7]

CC1(C)CON(Cc2ccccc2Cl)C1=O
inactive: [1] | [2] | [3] | [6] | [7]

COC(=O)NC(=S)Nc1ccccc1NC(=S)NC(=O)OC
inactive: [1] | [2] | [3] | [6] | [7]

CCCN(CC)CC1COC2(CCC(C(C)(C)C)CC2)O1 (stereo not given)
active: [6] 32.2 µM
inactive: [1] | [2] | [7]

CCOc1cc(C(C)(C)C)ccc1C1COC(c2c(F)cccc2F)=N1 (stereo not given)
inactive: [1] | [3] | [9] | [6] | [7] | [8]
active: [4] 20.1 µM | [5] 20.4 µM

C=CCOC(=O)C(C)(C)OC(=O)c1cc(-n2c(=O)cc(C(F)(F)F)n(C)c2=O)ccc1Cl
inactive: [1] | [3] | [6] | [7]

Cc1c(COC(=O)[C@@H]2[C@H](/C=C(\Cl)C(F)(F)F)C2(C)C)cccc1-c1ccccc1
inactive: [1] | [2] | [3] | [7] | [8]
active: [6] 72.3 µM

CC(C)Nc1nc(Cl)nc(NC(C)C)n1
inactive: [1] | [3] | [6]

CS(=O)(=O)c1ccc(C(=O)C2C(=O)CCCC2=O)c([N+](=O)[O-])c1
inactive: [1] | [2] | [3] | [6] | [7]

O=C(O)c1c(Cl)ccc2cc(Cl)cnc12
inactive: [1] | [2] | [3] | [6] | [7]

CCOC(=O)C(C)OC(=O)c1cc(Oc2ccc(C(F)(F)F)cc2Cl)ccc1[N+](=O)[O-] (stereo not given)
inactive: [1] | [2] | [3] | [6] | [7] | [8]
